Results on nine compounds are retold here after PubChem BioAssay (NCI).

A short description of test [1]: NCI Yeast Anticancer Drug Screen. Data for the rad50 strain (AID 155).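 Also: 0% = growth of vehicle-only cultures of the same strain.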 The following applies: S. cerevisiae rad50 strain growth inhibition, active compounds read high. The gist of the method:
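Cells are treated with compound, grown, and their growth is then scored against vehicle-only cultures of the same repair-deficient yeast strain.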

Test [2] in a line: NCI Yeast Anticancer Drug Screen. Data for the mec2-1 strain (AID 157). The following applies: S. cerevisiae mec2-1 strain, active compounds read high. The gist of the method:
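Compounds were applied to mec2-1 yeast cells. Their growth was then compared with that of vehicle-treated cultures to give growth inhibition.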

The nature of test [3]: NCI Yeast Anticancer Drug Screen. Data for the sgs1 mgt1 strain (AID 161).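 Also: 0% = growth of cultures given vehicle only.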 To be noted: S. cerevisiae sgs1 mgt1 strain, active compounds read high. Put shortly: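 Growth of a repair-deficient yeast mutant was monitored after compound treatment and expressed as inhibition relative to vehicle-treated cultures.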
Test [4] is described as follows: NCI Yeast Anticancer Drug Screen. Data for the cln2 rad14 strain (AID 165).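 Also: 0% = growth equal to vehicle treated cultures.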 To be noted: S. cerevisiae cln2 rad14 strain, active compounds read high. The gist of the method: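 Strain: cln2 rad14 yeast, altered in cell cycle control and DNA damage repair. Read-out: growth inhibition vs vehicle.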
The nature of test [5]: NCI Yeast Anticancer Drug Screen. Data for the bub3 strain (AID 167). To be noted: S. cerevisiae bub3 mutant strain, active compounds read high. Put shortly:
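Part of a panel of yeast mutants defective in DNA damage repair or cell cycle regulation. Each strain is grown with compound, and inhibition is calculated relative to solvent-treated cultures.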

Test [6] can be described thus: NCI Yeast Anticancer Drug Screen. Data for the mlh1 rad18 strain (AID 175). The following applies: S. cerevisiae mlh1 rad18 strain growth inhibition, active compounds read high. The gist of the method:
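A repair-deficient yeast strain is exposed to test compound, and growth is scored relative to vehicle-treated controls.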

Where [7] appears, read: at 5.0 µM (retest, dose inferred, filed as 0.5).
The mark [8] stands for this setting: at 50.0 µM (retest, dose inferred, filed as 5.0).

This is part of a sample that, as a whole, favours compounds with a hit. Of some 79,000 tested, about 15% had one in any assay. A number with no mark means an inactive call. The source made the active and inactive calls. Rule as the data show it: active = growth inhibition above about 70%; inactive = the rest.

`Cc1cnc(Sc2ncccc2[N+](=O)[O-])[nH]c1=O`: the growth inhibition in test [1] (setting [7]) is 2%; in test [1] (setting [8]) it was 7%; in test [1] (at 50.0 µM), -7%; in test [2] (setting [7]) it was -3%; in test [2] (setting [8]), 21%; in test [2] (at 50.0 µM), 43.1%. Also, the growth inhibition in test [3] (setting [7]) was 5%; in test [3] (setting [8]), 14%; in test [3] (at 50.0 µM), 29.1%; in test [4] (setting [7]), -3%; in test [4] (setting [8]), 2%; in test [4] (at 50.0 µM), 26.1%. For the same compound, the growth inhibition in test [5] (setting [7]) is 6%; in test [5] (setting [8]), 9%; in test [5] (at 50.0 µM) it was -2.7%; in test [6] (setting [7]), 0%; in test [6] (setting [8]), 24%; in test [6] (at 50.0 µM), 27.9%.
For the compound `CCC(C)OC(=O)c1cccc(C)c1` (configuration not stated), the growth inhibition was 0% in test [1] (setting [7]); 17% in test [1] (setting [8]); 94.3% (active) in test [1] (at 50.0 µM); -2% in test [2] (setting [7]); 5% in test [2] (setting [8]); -6.8% in test [2] (at 50.0 µM). Further, the growth inhibition in test [3] (setting [7]) was 1%; in test [3] (setting [8]) it was 7%; in test [3] (at 50.0 µM), -5.05%; in test [4] (setting [7]), 1%; in test [4] (setting [8]) it was 6%; in test [4] (at 50.0 µM), 38.5%. Moreover, the growth inhibition in test [5] (setting [7]) is 2%; in test [5] (setting [8]), 23%; in test [5] (at 50.0 µM), 6.95%; in test [6] (setting [7]), -3%; in test [6] (setting [8]), 12%; in test [6] (at 50.0 µM), 2%.
As to `O=C(O)COc1cc(Br)cc(Br)c1-c1ccccc1`, the growth inhibition in test [1] (setting [7]) is 2%; in test [1] (setting [8]), 36%; in test [1] (at 50.0 µM) it was 65.2%; in test [2] (setting [7]), 14%; in test [2] (setting [8]) it was 70% (active); in test [2] (at 50.0 µM) it was 59.5%. The growth inhibition in test [3] (setting [7]) was -10%; in test [3] (setting [8]) it was 39%; in test [3] (at 50.0 µM), 71.2% (active); in test [4] (setting [7]) it was 2%; in test [4] (setting [8]), 56%; in test [4] (at 50.0 µM), 65%. In addition, the growth inhibition in test [5] (setting [7]) was -3%; in test [5] (setting [8]) it was 46%; in test [5] (at 50.0 µM) it was 29.8%; in test [6] (setting [7]), 22%; in test [6] (setting [8]) it was 78% (active); in test [6] (at 50.0 µM), 67.7%.
As for `Cc1ccc(Cl)cc1NC(=O)N(C)CCOC(=O)Nc1cccc(Cl)c1`, the growth inhibition in test [1] (setting [7]) was 32%; in test [1] (setting [8]) it was 95% (active); in test [1] (at 50.0 µM), 88.7% (active); in test [2] (setting [7]), 31%; in test [2] (setting [8]) it was 97% (active); in test [2] (at 50.0 µM), 91% (active). The growth inhibition is 41% in test [3] (setting [7]); 97% (active) in test [3] (setting [8]); 92.9% (active) in test [3] (at 50.0 µM); 22% in test [4] (setting [7]); 97% (active) in test [4] (setting [8]); 90% (active) in test [4] (at 50.0 µM). The growth inhibition in test [5] (setting [7]) is 23%; in test [5] (setting [8]), 94% (active); in test [5] (at 50.0 µM), 92.3% (active); in test [6] (setting [7]), 41%; in test [6] (setting [8]), 98% (active); in test [6] (at 50.0 µM), 90.5% (active).
Regarding `O=[N+]([O-])c1c(Br)ncn1Cc1ccccc1`, the growth inhibition in test [1] (setting [7]) is 26%; in test [1] (setting [8]), 92% (active); in test [1] (at 50.0 µM), 68.8%; in test [2] (setting [7]) it was 22%; in test [2] (setting [8]), 98% (active); in test [2] (at 50.0 µM), 8.25%. Further, the growth inhibition in test [3] (setting [7]) is 14%; in test [3] (setting [8]), 90% (active); in test [3] (at 50.0 µM), 22.4%; in test [4] (setting [7]), 21%; in test [4] (setting [8]), 99% (active); in test [4] (at 50.0 µM), 7.5%. The growth inhibition in test [5] (setting [7]) is 35%; in test [5] (setting [8]) it was 99% (active); in test [5] (at 50.0 µM) it was -4.85%; in test [6] (setting [7]), 49%; in test [6] (setting [8]), 94% (active); in test [6] (at 50.0 µM), 38.4%.
For the compound `CCCCCN=Cc1c(O)c(O)c(C(C)C)c2cc(C)c(-c3c(C)cc4c(C(C)C)c(O)c(O)c(C=NCCCCC)c4c3O)c(O)c12`, the growth inhibition in test [1] (setting [7]) is 2%; in test [1] (setting [8]) it was 43%; in test [1] (at 50.0 µM), 14.8%; in test [2] (setting [7]), -44%; in test [2] (setting [8]), 17%; in test [2] (at 50.0 µM), 62.9%. Further, the growth inhibition was 2% in test [3] (setting [7]); 50% in test [3] (setting [8]); 71.8% (active) in test [3] (at 50.0 µM); 1% in test [4] (setting [7]); 11% in test [4] (setting [8]); 20.4% in test [4] (at 50.0 µM). Moreover, the growth inhibition in test [5] (setting [7]) is -2%; in test [5] (setting [8]), 40%; in test [5] (at 50.0 µM), 30%; in test [6] (setting [7]) it was 1%; in test [6] (setting [8]), 25%; in test [6] (at 50.0 µM), 68.5%.
As for `O=C1NC(CSSCC2NC(=O)N(c3ccccc3)C2=O)C(=O)N1c1ccccc1` (configuration not stated), the growth inhibition in test [1] (setting [7]) is 8%; in test [1] (setting [8]) it was 94% (active); in test [1] (at 50.0 µM), 87.9% (active); in test [2] (setting [7]) it was 11%; in test [2] (setting [8]) it was 97% (active); in test [2] (at 50.0 µM), 58.9%. Further, the growth inhibition in test [3] (setting [7]) is 16%; in test [3] (setting [8]), 99% (active); in test [3] (at 50.0 µM), 93.6% (active); in test [4] (setting [7]) it was 1%; in test [4] (setting [8]), 90% (active); in test [4] (at 50.0 µM), 58.1%. The growth inhibition in test [5] (setting [7]) was 4%; in test [5] (setting [8]), 98% (active); in test [5] (at 50.0 µM) it was 55.5%; in test [6] (setting [7]), 8%; in test [6] (setting [8]) it was 96% (active); in test [6] (at 50.0 µM), 95.2% (active).
For the compound `N#C/C(=C\NC(=S)C(N)=S)c1nc2ccccc2s1`, the growth inhibition in test [1] (setting [7]) was 21%; in test [1] (setting [8]) it was 97% (active); in test [1] (at 50.0 µM), 88.1% (active); in test [2] (setting [7]), 28%; in test [2] (setting [8]) it was 99% (active); in test [2] (at 50.0 µM) it was 90.2% (active). Further, the growth inhibition was 7% in test [3] (setting [7]); 97% (active) in test [3] (setting [8]); 89.2% (active) in test [3] (at 50.0 µM); 30% in test [4] (setting [7]); 97% (active) in test [4] (setting [8]); 86.9% (active) in test [4] (at 50.0 µM). The growth inhibition in test [5] (setting [7]) is 22%; in test [5] (setting [8]) it was 98% (active); in test [5] (at 50.0 µM), 87.8% (active); in test [6] (setting [7]) it was 52%; in test [6] (setting [8]), 97% (active); in test [6] (at 50.0 µM), 85.5% (active).
For the compound `N#CCC(=O)N/N=C(/CC1(O)C(=O)Nc2c(Cl)cc(Cl)cc21)c1ccccc1` (configuration not stated), the growth inhibition in test [1] (setting [7]) is 2%; in test [1] (setting [8]), 35%; in test [1] (at 50.0 µM) it was 69.4%; in test [2] (setting [7]) it was 10%; in test [2] (setting [8]) it was 43%; in test [2] (at 50.0 µM), 59.6%. Besides, the growth inhibition in test [3] (setting [7]) was -1%; in test [3] (setting [8]), -6%; in test [3] (at 50.0 µM), 71.1% (active); in test [4] (setting [7]) it was -7%; in test [4] (setting [8]) it was 23%; in test [4] (at 50.0 µM) it was -20%. In addition, the growth inhibition was 3% in test [5] (setting [7]); 22% in test [5] (setting [8]); 26.4% in test [5] (at 50.0 µM); 5% in test [6] (setting [7]); 16% in test [6] (setting [8]); 75.2% (active) in test [6] (at 50.0 µM).
